The results in this text go back to PubChem BioAssay (NCATS).

Test [1] can be described thus: qHTS assay for environmental chemicals that activate the Aryl hydrocarbon Receptor (AhR) signaling pathway (AID 651777). Further: % of control where 0% means no effect; nearly all actives have a fitted effect of over 15% in size. The following applies: 1A2-DRE human hepatoma cells, luciferase, 24 h; hits give high values. Summed up:
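AhR activation is scored as a rise in luciferase from a stable DRE–CYP1A2 promoter construct in human hepatoma cells. Treatment lasts 24 hr at 37 C; detection uses One-Glo after 30 min at room temperature.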

Test [2] addresses Peroxisome proliferator-activated receptor alpha (Homo sapiens) (UniProt Q07869). The test can be described thus: qHTS assay for small molecule agonists of the peroxisome proliferator-activated receptor alpha (PPARalpha) signaling pathway (AID 651778). Further: % of control where 0% means no effect. The note with it: PathHunter PPARalpha complementation, chemiluminescence, 6 h; hits give high values. Summed up: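 Chemiluminescence from complemented enzyme reported PPARalpha activation in cells after 6 hr of compound treatment at 37 C. The detection reagent was incubated for 60 min at room temperature, and compounds were scored as agonists.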
Background: qHTS replaces the single test concentration by a dilution series.

The target of test [3] is Nuclear receptor ROR-gamma (Homo sapiens) (UniProt P51449). Kind of test: qHTS assay for small molecule antagonists of the retinoid-related orphan receptor gamma (ROR-gamma) signaling pathway (AID 651802).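 Further: CHO cells with doxycycline-induced ROR-gamma expression; luciferase reporter luminescence driven by ROR response element; on the % scale 0 is the no-effect control and ±100 the full control effect; nearly all actives have a fitted effect of over 60% in size.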 The following applies: ROR-gamma antagonist cell reporter assay; series mostly up to 92.2 µM. Summed up: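 Luciferase read-out: ONE-Glo luminescence after 30 min at room temperature, following 16hr doxycycline induction at 37C, 5% CO2 of CHO cells with TET-inducible ROR and RORE-LUC reporter; decreased luminescence = reduced reporter activity.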
Chain of Nuclear receptor ROR-gamma (Homo sapiens) (P51449 whole entry, looked up): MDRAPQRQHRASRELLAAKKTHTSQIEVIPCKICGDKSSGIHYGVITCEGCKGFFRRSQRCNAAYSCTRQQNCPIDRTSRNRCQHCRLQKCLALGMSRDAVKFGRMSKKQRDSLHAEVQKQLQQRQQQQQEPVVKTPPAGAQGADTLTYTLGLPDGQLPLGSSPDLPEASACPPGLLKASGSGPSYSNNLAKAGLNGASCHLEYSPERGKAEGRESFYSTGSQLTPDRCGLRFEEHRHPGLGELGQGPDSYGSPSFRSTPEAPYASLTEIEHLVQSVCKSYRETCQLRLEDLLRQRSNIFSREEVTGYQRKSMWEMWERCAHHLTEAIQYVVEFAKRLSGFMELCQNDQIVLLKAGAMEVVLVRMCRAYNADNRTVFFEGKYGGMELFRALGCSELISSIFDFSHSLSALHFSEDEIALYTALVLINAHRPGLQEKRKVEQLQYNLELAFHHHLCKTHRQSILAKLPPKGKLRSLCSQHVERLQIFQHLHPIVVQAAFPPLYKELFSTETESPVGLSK

The nature of test [4]: qHTS assay for small molecule agonists of the antioxidant response element (ARE) signaling pathway measured by Nrf2-dependant transcriptional activity (AID 720636; active means well fitted curve in the direction sought with a large enough effect in the repeat runs; an effect the other way counts as inactive or inconclusive;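 further: HepG2 cells with an ARE-driven luciferase reporter; % of control where 0% means no effect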). The following applies: ARE-luc HepG2, Nrf2 luciferase reporter, 16 h; series mostly up to 92.4 µM. Summed up:
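First, ARE-luc HepG2 cells attached for 6 hr at 37 C in 1% dialyzed FBS medium. Next, compound or DMSO was added and incubated 16 hr. Finally, ONE-Glo reagent was added and luminescence measured after 30 min.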

Test [5] is described as follows: qHTS assay for small molecule antagonists of the retinoid-related orphan receptor gamma (ROR-gamma) signaling pathway - cell viability counter screen (AID 720652; active means well fitted curve in the direction sought with a large enough effect in the repeat runs; an effect the other way counts as inactive or inconclusive;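 further: CHO reporter cells with doxycycline-induced ROR-gamma expression; compound exposure lasted 16 hr before ATP read; on the % scale 0 is the no-effect control and ±100 the full control effect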). The following applies: RORgamma reporter cell line viability counter screen; series mostly up to 92.2 µM. Summed up: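 CHO RORE-LUC/TET-ROR line, 1,000 cells/well, 37 C 5% CO2 5 hr; cpd or DMSO + doxycycline induction, 16 hr. CellTiter-Glo, 30 min RT, luminescence = ATP content.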

Test [6] can be described thus: qHTS assay for small molecule agonists of the antioxidant response element (ARE) signaling pathway measured by Nrf2-dependant transcriptional activity - cell viability counter screen (AID 720653; active means well fitted curve in the direction sought with a large enough effect in the repeat runs; an effect the other way counts as inactive or inconclusive; further: on the % scale 0 is the no-effect control and ±100 the full control effect). The note with it: ARE-bla HepG2 viability, CellTiter-Glo ATP luminescence, 16 h; hits give low values. A digest of the protocol: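 Cytotoxicity counter screen: intracellular ATP quantified by CellTiter-Glo luminescence in the same ARE-bla HepG2 plates, after 16 h compound exposure and a 2 h beta-lactamase substrate step.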

A short description of test [7]: qHTS assay for cell viability of HEK293 cells (AID 743288). Further: on the % scale 0 is the no-effect control and ±100 the full control effect; nearly all actives have a fitted effect of over 50% in size. The note with it: ATP luminescence (CellTiter-Glo), 18 h, hits give low values. A digest of the protocol: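 Quantitative high-throughput screen: compounds were pinned onto parental HEK293 cells (2,000 per well) after a minimum 5 h settling at 37 C, incubated 18 h at 37 C, and intracellular ATP measured by luciferase luminescence.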

Test [8] in a line: qHTS assay for cell viability of the p53RE-bla HCT-116 cell line (AID 743292). Further: on the % scale 0 is the no-effect control and ±100 the full control effect; nearly all actives have a fitted effect of over 55% in size. The following applies: p53RE-bla HCT-116 viability, ATP luminescence, 16 h; series mostly up to 95 µM. A digest of the protocol: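 Quantitative high-throughput format: compounds in DMSO were pinned onto p53RE-bla HCT-116 cells (4,000/well) and incubated 16 h at 37 C. Total intracellular ATP, read by CellTiter-Glo luminescence, reflects viable cell number.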

A short description of test [9]: qHTS Assay for Identifying Gametocytocidal Compounds (AID 743244). Further: potency means the concentration at half of the fitted maximal effect.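 On max response: on the % scale 0 is the no-effect control and ±100 the full control effect; actives lower the fluorescent signal which means gametocytes are killed.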 The following applies: P. falciparum 3D7 stage III-V gametocytes, alamarBlue, 72 h; max response: hits give low values. A digest of the protocol:
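Using 20,000 stage III–V 3D7 gametocytes per well, compounds were incubated 72 h under 37 °C/5% CO2. Viability was then assessed by 24 h alamarBlue reduction, measured fluorometrically at 525/598 nm.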

SMILES strings stand for the structures. Where “and” joins values, the source holds several entries; their conditions need not be identical. Equal values may be shown once. Values without a mark were called inactive. Inconclusive results are not listed. Calls of active or inactive are those of the source. Unless noted, the call rests on the fitted dose curve; in most records, active means well fitted curve in the direction sought with a large enough effect; inconclusive means small, poorly fitted or top-dose-only effect, or another doubt; inactive means no such curve, though single readings can be large; an effect the other way counts as inactive or inconclusive.

Chain of Peroxisome proliferator-activated receptor alpha (Homo sapiens) (Q07869 whole entry, looked up): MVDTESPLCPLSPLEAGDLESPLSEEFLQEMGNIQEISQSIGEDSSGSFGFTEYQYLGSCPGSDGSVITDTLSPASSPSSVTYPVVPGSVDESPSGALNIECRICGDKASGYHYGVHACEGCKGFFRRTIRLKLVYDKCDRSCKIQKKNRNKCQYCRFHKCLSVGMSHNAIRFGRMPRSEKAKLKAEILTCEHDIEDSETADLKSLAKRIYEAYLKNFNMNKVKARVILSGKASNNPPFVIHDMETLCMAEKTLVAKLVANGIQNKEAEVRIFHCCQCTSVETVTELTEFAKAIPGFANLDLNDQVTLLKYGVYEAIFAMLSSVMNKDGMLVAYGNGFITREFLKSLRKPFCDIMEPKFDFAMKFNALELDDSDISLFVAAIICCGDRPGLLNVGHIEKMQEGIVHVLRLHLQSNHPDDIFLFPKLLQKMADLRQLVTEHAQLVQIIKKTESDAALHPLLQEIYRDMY

As for `CC(=O)OCC(COC(C)=O)OC(C)=O`, the activation in [1] was 1.18% and -0.878%. Also, the max response was 0.869% and -1.48% in [2]; -0.23% and 1.03% in [6]; 2.21% and 6.16% in [7]. For the same compound, the compound was classed as inactive in [3], in test [4], in test [5] and in [8]. In the case of `CCCCCCCCCCCCCCCCCCO`, the activation in test [1] was 0.518%. Further, the max response in [2] is -0.423%; in test [6] it was 2.19%; in [7], -6.21%. Also, the result in [4] was inactive. In the case of `CC(=O)NS(=O)(=O)c1ccc(N)cc1`, in test [1], the activation is -0.967%. Also, the results for the max response in test [2], in test [6] and in test [7] were -6.08%, -11.8% and -3.22%, respectively. Besides, the compound was classed as inactive in test [3], in [4], in test [5] and in [8].

As for `CC(O)CCCCn1c(=O)c2c(ncn2C)n(C)c1=O` (stereo not drawn), the max response in test [9] was -9.87%. For the compound `CCCCCCCCCCCCCCCCN`, in test [9], the max response is 6.4%. The same measure, in the same setting: as for `CCCNC(C)(C)COC(=O)c1ccccc1`, the figure is 5.84%; as for `CC(=O)N[C@@H](CC(C)C)C(=O)O`, -15.3%; as for `CN1C[C@@H]2C[C@H]1CN2c1cc2c(cc1F)c(=O)c(C(=O)O)cn2C1CC1`, 2.79%. Still for that read-out and setting: as for `CC(C)(C)C(=O)OCOC(=O)[C@@H]1N2C(=O)[C@@H](NC(=O)[C@H](N)c3ccccc3)[C@H]2SC1(C)C`, the figure is 0.54%; as for `CC1(c2ccccc2)OC(C(=O)O)=CC1=O` (stereo not drawn), 25.1%. Regarding `Cn1cc(C(=O)[C@@H]2CCc3nc[nH]c3C2)c2ccccc21`, the max response in test [9] was -8.94%.

As to `Nc1c2c(nc3c1CCC3)CCCC2`, in test [9], the Potency was 11.2 µM (active). With `CC(C)CCCC(C)CCCC(C)CCCCC(C)CCCC(C)CCCC(C)C` (stereo not drawn), the max response in test [9] was 5.26%. Same read-out and setting: the result for `CN1CCN(C(=O)C2CCCCC2)CC1` reads 11.1%; that for `CC(CN(C)C)C(C)(O)Cc1ccc(Cl)cc1` (stereo not drawn), -5.22%; that for `Cc1ccc(S(=O)(=O)NC(=O)NC2CCCCC2)cc1`, 0.0407%. On to `NC(=O)c1ccc([N+](=O)[O-])cc1Cl`, for which the max response in test [9] is -9.98%.

Turning to `O=C(O)CNC(=O)c1ccccc1I`, the max response in [9] was -0.623%. With `O=C(/C=C/c1ccccc1)OCc1ccccc1`, the max response in test [9] was 18.6%. As for `C[C@]1(Cn2ccnn2)[C@H](C(=O)O)N2C(=O)C[C@H]2S1(=O)=O`, the max response in [9] is 9.4%. `CC(=O)OC[C@H]1O[C@@](COC(C)=O)(O[C@H]2O[C@H](COC(C)=O)[C@@H](OC(C)=O)[C@H](OC(C)=O)[C@H]2OC(C)=O)[C@@H](OC(C)=O)[C@@H]1OC(C)=O`: the max response in test [9] is -6.87%. Regarding `NCC1CCC(C(=O)Oc2ccc(CCC(=O)O)cc2)CC1` (stereo not drawn), the max response in [9] was 9.03%.

For `O=C1c2ccccc2S(=O)(=O)N1CCCCN1CCN(c2ncccn2)CC1`, the max response in test [9] is -4.4%. On to `CO[C@@]1(NC(=O)C(C(=O)O)c2ccc(O)cc2)C(=O)N2C(C(=O)O)=C(CSc3nnnn3C)CO[C@@H]21` (stereo partly drawn), for which the max response in test [9] was 2.23%. Same read-out and setting: as for `COc1nccnc1NS(=O)(=O)c1ccc(N)cc1`, the figure is -9.73%; as for `CC(=O)[C@@]1(O)CC[C@H]2[C@@H]3C[C@H](C)C4=CC(=O)C=C[C@]4(C)[C@@]3(F)[C@@H](O)C[C@@]21C`, -2.09%; as for `CC(=O)Nc1ccc(OCCOCCOc2ccc(NC(C)=O)cc2)cc1`, 1.8%. Same read-out and setting: as for `CC(C(=O)O)c1ccc2c(c1)Cc1cccnc1O2` (stereo not drawn), the figure is -8.08%; as for `CNCc1ccccc1`, 8.64%. Take `O=C(NCCCN1CCOCC1)c1ccc(Cl)cc1`: the max response in [9] was -7.89%.
